Source: PubChem BioAssay (NCI)
“And” between values parts separate entries of the source, which are not always exact repeats. Equal values may be shown once. About 83,000 compounds went through this panel and 20% of them were active in at least one assay; those are over-represented in the sample as a whole.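 Results are percent growth after 48 hours of single-concentration exposure. 100 means growth as in untreated cells, lower positive values show inhibition; negative values down to -100 show cell death.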 A structure can be active in one record and inactive in another. The source made the active and inactive calls. Rule for the calls: active = growth percent below 10; inactive = the rest.

Tests used:
Assay in all cases: NCI-60 one-dose screen, 48 h (100 = growth as untreated, 0 = no growth, -100 = all killed)
Conditions in all cases: 10 µM unless noted
NCI-H226 lung = system: NCI-H226 lung
NCI-H322M lung = system: NCI-H322M lung
HOP-62 NSCLC = system: HOP-62 NSCLC
NCI-H460 lung = system: NCI-H460 lung
HOP-92 NSCLC = system: HOP-92 NSCLC
NCI-H522 lung = system: NCI-H522 lung
786-0 renal = system: 786-0 renal
COLO 205 colon = system: COLO 205 colon
DU-145 prostate = system: DU-145 prostate
K-562 leukemia = system: K-562 leukemia
MALME-3M melanoma = system: MALME-3M melanoma
MDA-MB-231 breast = system: MDA-MB-231 breast
RXF 393 renal = system: RXF 393 renal
SF-268 CNS = system: SF-268 CNS
SF-295 CNS = system: SF-295 CNS
SF-539 CNS = system: SF-539 CNS
UACC-257 melanoma = system: UACC-257 melanoma
M14 melanoma = system: M14 melanoma
NCI-H23 lung = system: NCI-H23 lung
A549/ATCC NSCLC = system: A549/ATCC NSCLC

Measured: growth

C1CCCCNCCC1
inactive: NCI-H226 lung 99.2% | NCI-H322M lung 111% | HOP-62 NSCLC 116% | NCI-H460 lung 118% | HOP-92 NSCLC 88.3% | NCI-H522 lung 115% | 786-0 renal 109% | COLO 205 colon 121% | DU-145 prostate 118% | K-562 leukemia 104% | MALME-3M melanoma 106% | MDA-MB-231 breast 101% | RXF 393 renal 103% | SF-268 CNS 109% | SF-295 CNS 104% | SF-539 CNS 113% | UACC-257 melanoma 100% | M14 melanoma 105%

CC(=O)C(/C=N/C(N)=O)=C(/C)O
inactive: NCI-H226 lung 111% | NCI-H322M lung 113% | NCI-H460 lung 116% | HOP-92 NSCLC 119% | NCI-H522 lung 99.6% | 786-0 renal 104% | COLO 205 colon 120% | DU-145 prostate 118% | MALME-3M melanoma 106% | MDA-MB-231 breast 96.5% | RXF 393 renal 114% | SF-268 CNS 109% | SF-295 CNS 101% | SF-539 CNS 103% | UACC-257 melanoma 97.3% | M14 melanoma 108%

Cc1ccc2nc3c(nc2c1)-c1cccc2cccc-3c12
inactive: NCI-H23 lung 89.5% | NCI-H226 lung 86.3% | NCI-H322M lung 74.6% | HOP-62 NSCLC 101% | HOP-92 NSCLC 89.8% | NCI-H522 lung 66.4% | 786-0 renal 105% | COLO 205 colon 70.2% | DU-145 prostate 86.4% | K-562 leukemia 97.5% | MALME-3M melanoma 124% | MDA-MB-231 breast 75.8% | RXF 393 renal 85.2% | SF-268 CNS 89.2% | SF-295 CNS 102% | SF-539 CNS 85.4% | UACC-257 melanoma 106% | M14 melanoma 102%

COC(=O)/C=C/c1cc(O)c2c(c1)C(C(=O)OC)C(c1ccc(O)c(O)c1)O2 (configuration not stated)
active: NCI-H522 lung 1.09% and 0.933% | K-562 leukemia 9.16% and 9.69% | SF-539 CNS 5.8% and 3.46% | M14 melanoma 2.19% and 6.67%
11.7% (inactive) and 7.05% (active): DU-145 prostate
16.5% (inactive) and -0.331% (active): HOP-92 NSCLC
inactive: NCI-H23 lung 30.8% and 27.3% | NCI-H226 lung 57.1% and 39.7% | NCI-H322M lung 72.7% and 55.8% | HOP-62 NSCLC 45.8% and 37.5% | 786-0 renal 17% and 15% | COLO 205 colon 58.5% and 41% | MALME-3M melanoma 72.1% and 69% | MDA-MB-231 breast 13.5% and 18% | RXF 393 renal 55.9% and 30% | SF-268 CNS 34.1% and 28.5% | SF-295 CNS 19.2% and 22.4% | UACC-257 melanoma 62.4% and 60.6%

CC1(c2ccc3ccccc3c2)CCC(=O)O1 (configuration not stated)
inactive: NCI-H23 lung 95% | NCI-H226 lung 110% | HOP-62 NSCLC 93.5% | NCI-H460 lung 112% | HOP-92 NSCLC 106% | NCI-H522 lung 91.3% | A549/ATCC NSCLC 101% | 786-0 renal 103% | COLO 205 colon 99.3% | DU-145 prostate 107% | K-562 leukemia 86.7% | MALME-3M melanoma 96.8% | MDA-MB-231 breast 111% | RXF 393 renal 104% | SF-268 CNS 99.7% | SF-295 CNS 107% | SF-539 CNS 95.7% | UACC-257 melanoma 96.5% | M14 melanoma 117%

N#C/C(=C/c1c(O)ccc2ccccc12)C(N)=O
inactive: NCI-H23 lung 87.1% | NCI-H226 lung 89% | NCI-H322M lung 107% | HOP-62 NSCLC 81.1% | NCI-H522 lung 76.4% | A549/ATCC NSCLC 107% | 786-0 renal 83.6% | COLO 205 colon 105% | DU-145 prostate 104% | K-562 leukemia 97.4% | MALME-3M melanoma 99.4% | MDA-MB-231 breast 86.4% | RXF 393 renal 98.3% | SF-268 CNS 95.4% | SF-295 CNS 91.2% | SF-539 CNS 102% | UACC-257 melanoma 106% | M14 melanoma 94.5%
